PubChem BioAssay AID743294 (Broad Institute, 2014)
Potency and affinity values are given separately. Calls of active or inactive are those of the source.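 The calls were made as follows: active = compounds lowering fluorescence whose fitted half-maximal dose is at most twice the top valid dose; inconclusive = flat fit between -70% and -30%, or poor curve fit; inactive = the rest.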

Molecular target: Caspase-8 (Homo sapiens) (UniProt Q14790)
Experiment: inhibitors of purified CASP8 protease – biochemical, Z-IETD-R110 fluorescence, cherry-picked samples, selectivity assay for caspase-6 inhibitor project, dose response (AID 743294)
Conditions: purified caspase-8, Z-IETD-R110 cleavage fluorescence; series mostly up to 35 µM

Chain of Caspase-8 (Homo sapiens) (Q14790 whole entry, looked up): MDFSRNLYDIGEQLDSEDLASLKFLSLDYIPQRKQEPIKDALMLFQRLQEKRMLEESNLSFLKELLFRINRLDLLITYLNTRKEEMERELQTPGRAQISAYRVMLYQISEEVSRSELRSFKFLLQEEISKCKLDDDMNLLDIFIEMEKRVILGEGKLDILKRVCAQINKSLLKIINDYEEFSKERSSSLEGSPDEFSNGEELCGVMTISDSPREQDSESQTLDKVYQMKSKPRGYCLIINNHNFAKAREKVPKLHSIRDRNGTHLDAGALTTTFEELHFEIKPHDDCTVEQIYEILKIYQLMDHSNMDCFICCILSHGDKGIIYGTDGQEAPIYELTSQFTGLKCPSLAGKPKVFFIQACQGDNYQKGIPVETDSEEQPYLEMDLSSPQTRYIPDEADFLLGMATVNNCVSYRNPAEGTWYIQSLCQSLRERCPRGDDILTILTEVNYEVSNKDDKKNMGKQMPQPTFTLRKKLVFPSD

outcome, inactive:
CC(CNc1ccccc1O)C(=O)O (centres undefined)
COc1ccc(NS(=O)(=O)c2ccc3c(c2)[C@H]2C=CC[C@H]2[C@@H](c2ccc(C(=O)O)cc2)N3)cc1
COCCn1c2nc(=O)n(-c3ccccc3)c(=O)c-2nc2ccccc21
O=c1c(CO)cc(CO)cc(CO)c1O
Oc1cc2c(cc1O)[C@H]1c3ccc(O)c(O)c3OC[C@@]1(O)C2
O=[N+]([O-])c1c(Nc2ccccn2)cc(Cl)c2nonc12
O=C(O)/C(=C\c1ccc(Cl)c([N+](=O)[O-])c1)c1ccc(S(=O)(=O)N2CCCC2)s1
O=C(C[C@@H]1C[C@H]2c3cc(NC(=O)NC4CCCCC4)ccc3O[C@H]2[C@H](CO)O1)NCc1ccccn1
CCOC(=O)c1sc2nc(OCCN3CCOCC3)cc(C)c2c1N
O=C(O)CC(CCc1ccccc1)OC1OC(CO)C(O)C(O)C1O (centres undefined)
Cc1oc2c(cc(NS(=O)(=O)c3ccc(C(C)C)cc3)c3ccccc32)c1C(=O)O
Cc1[nH]nc(S(=O)CC(=O)O)c1[N+](=O)[O-] (centres undefined)
COc1cc(NC(C)CCCNC(C)C)c2ncccc2c1OC (centres undefined)
CCOC(=O)[C@H](Cc1c[nH]c2ccccc12)NC(=O)CN=[N+]=[N-]
COc1cc(NCCCCC(C)N)c2nccc(C)c2c1 (centres undefined)
Nc1c(O)cccc1C(=O)O
O=C(O)CCc1ccc(-c2ccc(Br)cc2)n1CC(=O)O
O=c1cc2c(=O)oc3cc(O)c(O)oc3c2c(O)c1O
CO[C@H]1CN(C)C(=O)c2cc(NC(C)=O)ccc2OC[C@@H](C)N(C(=O)CC2CC2)C[C@H]1C
[O-][n+]1onc2c1CCc1c-2nn(-c2ccccc2Cl)[n+]1[O-]
Nc1cc(S(=O)(=O)O)cc([N+](=O)[O-])c1O
CNS(=O)(=O)c1cccc(C(=O)OCC(=O)N2c3ccccc3NC(=O)C2(C)C)c1
O=C(Nc1ccc2nc3n(c(=O)c2c1)CCCCC3)c1c(F)ccc([N+](=O)[O-])c1F
CCCSC1=N/C(=C\c2ccc([N+](=O)[O-])o2)C(=O)S1
O=C(Nc1ccc(S(=O)(=O)Nc2cnc3ccccc3n2)cc1)c1ccc(Cl)c([N+](=O)[O-])c1
O=C(O)Cc1ccc(-n2cccc2)cc1
COc1ccc(C(=O)OCC(=O)Nc2ncc([N+](=O)[O-])s2)cc1OC
COc1ccc([N+](=O)[O-])cc1NC(=O)CCS(=O)(=O)c1ccc(Br)cc1
CCN(CC)CCCC(C)n1c2nc(=O)[nH]c(=O)c-2nc2cc(Cl)ccc21 (centres undefined)
Nc1ccc(Nc2ccccc2)c(S(=O)(=O)O)c1
Cn1cnnc1SCC(=O)Nc1ncc([N+](=O)[O-])s1
Cc1cc(C=O)c(C)n1-c1cc(C(=O)O)cc(C(=O)O)c1
C/C(CC(=O)N1CCCC1)=N\NC(=O)c1cc2ccccc2cc1O
O=P(c1ccccc1)(c1ccccc1)c1cc(S(=O)(=O)O)ccc1O
Cc1ccc(S(=O)c2ccc([N+](=O)[O-])c3nonc23)cc1 (centres undefined)
Cc1ccc(S(=O)(=O)Nc2csc(C)c2C(=O)O)cc1
CCCCNC(=O)c1nc(C2CCNCC2)oc1-c1cccc(C(F)(F)F)c1
Cc1cc(C=O)c(C)n1-c1ccc(Cl)c(C(=O)O)c1
O=C(CCO)c1ccc(O)cc1
